Some test systems named below: NCI-H23 lung; NCI-H226 lung; NCI-H322M lung; NCI-H460 lung; HOP-92 NSCLC; NCI-H522 lung; A549/ATCC NSCLC; 786-0 renal; COLO 205 colon; DU-145 prostate; K-562 leukemia; MALME-3M melanoma; MDA-MB-231 breast; SF-268 CNS; SF-295 CNS; SF-539 CNS; M14 melanoma; RXF 393 renal; UACC-257 melanoma; HOP-62 NSCLC.
Holding throughout (experiment): NCI-60 one-dose screen, 48 h (100 = growth as untreated, 0 = no growth, -100 = all killed)
Details in all cases: 10 µM unless noted

Compounds without any hit were thinned out: in the full panel of roughly 83,000, 20% have a hit.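 Cell lines were cultured in 96-well plates, exposed to a single compound concentration, and assessed for percent growth 48 hours later.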 A number with no mark means an inactive call. The source made the active and inactive calls. Rule for the calls: active = growth percent below 10; inactive = the rest.

Turning to `CC(C)[C@@H](C)/C=C/[C@@H](C)[C@H]1CCC2=C3C=CC4=CC(=O)CC[C@]4(C)[C@H]3CC[C@@]21C`, the growth in the experiment with NCI-H23 lung was 96%; in the experiment on NCI-H226 lung it was 93.2%; in the experiment with NCI-H322M lung, 93.9%; with NCI-H460 lung, 107%; with HOP-92 NSCLC, 86.6%; in the experiment with NCI-H522 lung it was 67.2%. Besides, the growth in the experiment with A549/ATCC NSCLC was 77.4%; in the experiment with 786-0 renal it was 101%; in the experiment on COLO 205 colon, 105%; with DU-145 prostate, 105%; with K-562 leukemia, 92.6%; in the experiment on MALME-3M melanoma, 110%. Moreover, the growth is 105% in the experiment on MDA-MB-231 breast; 98.9% in the experiment with SF-268 CNS; 94.9% with SF-295 CNS; 106% in the experiment with SF-539 CNS; 98.6% in the experiment on M14 melanoma.
For the molecule `COc1cc(N2CCC(N(C)C)CC2)ccc1Nc1ncc(Cl)c(Nc2ccccc2P(C)(C)=O)n1`, the growth in the experiment on NCI-H23 lung was 5.53% (active); with NCI-H226 lung, -44.3% (active); with NCI-H322M lung, -9.57% (active); in the experiment with NCI-H460 lung it was 7% (active); in the experiment with HOP-92 NSCLC, -60.2% (active); with NCI-H522 lung, -39.4% (active). The growth with A549/ATCC NSCLC was -35.8% (active); in the experiment on 786-0 renal it was -20.6% (active); in the experiment on DU-145 prostate, 0.609% (active); in the experiment with K-562 leukemia, 12.5%; in the experiment with MALME-3M melanoma, 32%; in the experiment on MDA-MB-231 breast, 5.47% (active). Besides, the growth is -60.1% (active) in the experiment with RXF 393 renal; -26.8% (active) in the experiment on SF-268 CNS; 27.7% with SF-295 CNS; -49.3% (active) in the experiment with SF-539 CNS; 17.2% in the experiment with UACC-257 melanoma; 10.3% in the experiment on M14 melanoma.
With `COc1ccc(-c2ccc3c(N4CCOC[C@@H]4C)nc(N4CCOC[C@@H]4C)nc3n2)cc1CO`, the growth in the experiment on NCI-H23 lung was 20.3%; in the experiment on NCI-H226 lung it was -9.74% (active); in the experiment with NCI-H322M lung, -5.27% (active); with NCI-H460 lung it was 8.4% (active); in the experiment with HOP-92 NSCLC it was -21.1% (active); in the experiment with NCI-H522 lung, 8.31% (active). For the same molecule, the growth is -12.6% (active) with A549/ATCC NSCLC; 2.33% (active) in the experiment with 786-0 renal; -14.1% (active) in the experiment on COLO 205 colon; 11.6% in the experiment with DU-145 prostate; 12.8% in the experiment on K-562 leukemia; -8.07% (active) in the experiment with MALME-3M melanoma. For the same molecule, the growth with MDA-MB-231 breast is 13%; with RXF 393 renal it was -27.5% (active); in the experiment on SF-268 CNS, 14.9%; in the experiment on SF-295 CNS, -35% (active); in the experiment with SF-539 CNS, -39.2% (active); in the experiment on UACC-257 melanoma, -24.8% (active). Further, the growth with M14 melanoma is 6.2% (active).
Take `COc1ccc(CCCc2c3[n+](cc4c(OC)c(OC)ccc24)CCc2cc4c(cc2-3)OCO4)cc1`: the growth is 47.4% with NCI-H23 lung; 88.4% in the experiment on NCI-H226 lung; 96.1% in the experiment on NCI-H322M lung; 52.4% with NCI-H460 lung; 77.8% in the experiment on HOP-92 NSCLC; 38.7% in the experiment with NCI-H522 lung. Also, the growth in the experiment on A549/ATCC NSCLC was 61.2%; with 786-0 renal it was 92.2%; in the experiment on COLO 205 colon, -11.2% (active); in the experiment on DU-145 prostate, 79.3%; with K-562 leukemia, 57.8%; in the experiment with MALME-3M melanoma, 94.4%. In addition, the growth with MDA-MB-231 breast was 84.6%; with SF-268 CNS, 63%; with SF-295 CNS, 78.9%; in the experiment on SF-539 CNS, 92.3%; in the experiment on M14 melanoma it was 85.1%.
For `CN(C)CCOC(=O)Nc1nc2ccc(Sc3ccccc3)cc2[nH]1`, the growth in the experiment with NCI-H23 lung was 44%; in the experiment on NCI-H322M lung, 36.9%; in the experiment with HOP-62 NSCLC, 29.1%; in the experiment on NCI-H460 lung, 13%; with HOP-92 NSCLC it was 41.8%; in the experiment with NCI-H522 lung it was -24% (active). In addition, the growth with A549/ATCC NSCLC was 38.7%; with 786-0 renal, 42.2%; in the experiment on COLO 205 colon, 8.53% (active); with DU-145 prostate, 27.2%; with K-562 leukemia, 15.7%; in the experiment with MALME-3M melanoma it was 49.2%. The growth in the experiment with MDA-MB-231 breast was 47.8%; in the experiment on RXF 393 renal, 14.1%; in the experiment with SF-268 CNS, 51%; with SF-295 CNS it was 24.9%; in the experiment with SF-539 CNS, -0.508% (active); in the experiment with UACC-257 melanoma, 49.1%. Also, the growth in the experiment with M14 melanoma is 0.259% (active).
Take `COc1cc(Nc2c(C#N)cnc3cc(OCCCN4CCN(C)CC4)c(OC)cc23)c(Cl)cc1Cl`: the growth with NCI-H23 lung was 61.5%; in the experiment with NCI-H322M lung it was 13.3%; in the experiment with HOP-62 NSCLC, 61.3%; in the experiment with NCI-H460 lung, 38.6%; in the experiment on HOP-92 NSCLC it was 98%; with NCI-H522 lung, 14.5%. Moreover, the growth in the experiment on A549/ATCC NSCLC was 36.1%; in the experiment with 786-0 renal it was 67.7%; in the experiment with COLO 205 colon, 6.9% (active); in the experiment with DU-145 prostate, 46%; with K-562 leukemia it was 22.7%; in the experiment with MALME-3M melanoma, 1.06% (active). The growth with MDA-MB-231 breast is 62.3%; in the experiment on RXF 393 renal, 59%; in the experiment on SF-268 CNS, 70.5%; in the experiment on SF-295 CNS, 83.7%; with SF-539 CNS, 94.4%; in the experiment on UACC-257 melanoma it was -8.01% (active). In addition, in the experiment on M14 melanoma, the growth is 13%.
For the molecule `Cc1cc(C(=O)Nc2cc(Oc3ccc4nc(NC(=O)C5CC5)cn4n3)ccc2C)n(C)n1`, the growth in the experiment on NCI-H23 lung was 24.7%; in the experiment on NCI-H322M lung, 15.8%; in the experiment on HOP-62 NSCLC, 14.4%; in the experiment with NCI-H460 lung it was 18.9%; in the experiment on HOP-92 NSCLC, -25.6% (active); in the experiment on NCI-H522 lung, 14.1%. Besides, the growth with A549/ATCC NSCLC is 11%; in the experiment on 786-0 renal, 51.9%; with COLO 205 colon, -27.2% (active); in the experiment with DU-145 prostate, 54.3%; in the experiment with K-562 leukemia, 7.79% (active); with MALME-3M melanoma, -5.45% (active). Also, the growth in the experiment on MDA-MB-231 breast is 21.9%; in the experiment on RXF 393 renal, -15.1% (active); in the experiment with SF-268 CNS it was 40.9%; in the experiment with SF-295 CNS it was 52.5%; with SF-539 CNS, 3.9% (active); in the experiment on UACC-257 melanoma it was -29% (active). Moreover, the growth in the experiment on M14 melanoma is -8.27% (active).
As for `O=C(NO)c1ccc(Cn2c(=O)n(-c3ccccc3F)c(=O)c3ccccc32)cc1`, the growth in the experiment on NCI-H23 lung was -40.4% (active); with NCI-H322M lung, 26.2%; in the experiment with HOP-62 NSCLC it was 8.43% (active); in the experiment on NCI-H460 lung it was 19%; in the experiment on HOP-92 NSCLC, 23.2%; in the experiment on NCI-H522 lung, -60.3% (active). Also, the growth with A549/ATCC NSCLC was 5.07% (active); with 786-0 renal, 33.3%; in the experiment with DU-145 prostate it was 6.2% (active); in the experiment on K-562 leukemia, 1.13% (active); in the experiment on MDA-MB-231 breast, 21.3%; in the experiment on RXF 393 renal it was -44.8% (active). The growth is 1.99% (active) with SF-268 CNS, -44.3% (active) with SF-295 CNS, -12.8% (active) with SF-539 CNS and -22.6% (active) in the experiment with M14 melanoma.

Source of the values: PubChem BioAssay (NCI).
